Measurements as given in the supplement of paper PMC7366291.
Where a name gives a salt, the structure may show the parent alone. ± gives the standard deviation.

system: Danio rerio Tg(wt1b:EGFP) embryo, pronephros; test: glomerular separation, fold change vs DMSO control; higher = glomeruli further apart (abnormal); details: 25 µM; exposure: 24-48 hpf
Procedure, shortened: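 Using a Fiji macro, distances and angles were calculated from 16 reference points set by hand on maximum projections of pronephroi imaged dorsally (470 nm, 10 z-slices) in agarose-filled 96-well plates. The dechorionated Tg(wt1b:EGFP) zebrafish embryos had received 25 μM compound in 0.5% DMSO in HEPES-buffered E3 with 0.003% PTU from 24 to 48 hpf at 28.5°C. Values more than 2 SD from a feature's mean were excluded. Each feature appears as a fold change over the mean of DMSO-treated embryos from the same day.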

SMILES | glomerular separation
CCN(CC)CCNC(=O)COc1ccc(OC)cc1 [Mefexamide hydrochloride] | 1.52 ± 0.84
COc1ccc2c(c1)N(C[C@H](C)CN(C)C)c1ccccc1S2 [Methotrimeprazine maleat salt] | 1.16 ± 0.65
CCN(CC)CCNC(=O)c1cc(Br)c(N)cc1OC [Bromopride] | 0.903 ± 0.35
Cc1cccc(CN2CCN(C(c3ccccc3)c3ccc(Cl)cc3)CC2)c1 (stereo not given) [Meclozine dihydrochloride] | 1.25 ± 0.33
CCN(CC)CC#CCOC(=O)C(O)(c1ccccc1)C1CCCCC1 (stereo not given) [Oxybutynin chloride] | 1.32 ± 0.54
CN(C)CCCSC(=N)N [Dimaprit dihydrochloride] | 0.745 ± 0.36
Cc1cc(-n2c(=O)[nH]c(=O)n(C)c2=O)ccc1Oc1ccc(SC(F)(F)F)cc1 [Toltrazuril] | 1.34 ± 0.62
CCOC(=O)[N-]c1c[n+](N2CCOCC2)no1 [Molsidomine] | 0.9 ± 0.41
O=C1CN(/N=C/c2ccc(-c3ccc([N+](=O)[O-])cc3)o2)C(=O)N1 [Dantrolene sodium salt] | 1.46 ± 0.66
CC[C@H]1OC(=O)C[C@@H](O)[C@H](C)[C@@H](O[C@@H]2O[C@H](C)[C@@H](O[C@H]3C[C@@](C)(O)[C@@H](O)[C@H](C)O3)[C@H](N(C)C)[C@H]2O)[C@@H](CC=O)C[C@@H](C)C(=O)/C=C/C(C)=C/[C@@H]1CO[C@@H]1O[C@H](C)[C@@H](O)[C@@H](OC)[C@H]1OC [Tylosin] | 0.911 ± 0.28
CN(C)CCOC(c1ccccc1)c1ccccc1.Cn1c(=O)c2[nH]c(Cl)nc2n(C)c1=O [Dimenhydrinate] | 1.31 ± 0.54
O=C(O)Cc1sc(-c2ccccc2)nc1-c1ccc(Cl)cc1 [Fentiazac] | 6.56 ± 3.2
CCCCOc1cc(C(=O)NCCN(CC)CC)c2ccccc2n1 [Dibucaine] | 1.35 ± 0.37
CCCCc1nc(Cl)c(CO)n1Cc1ccc(-c2ccccc2-c2nnn[nH]2)cc1 [Losartan] | 0.969 ± 0.39
CCCCNC(=O)NS(=O)(=O)c1ccc(C)cc1 [Tolbutamide] | 1.01 ± 0.53
COC(c1ccccc1)(c1ccccc1)[C@H](Oc1nc(C)cc(C)n1)C(=O)O [Ambrisentan] | 0.883 ± 0.35
CCS(=O)(=O)CCn1c([N+](=O)[O-])cnc1C [Tinidazole] | 0.882 ± 0.35
Clc1ccccc1CN1CCc2sccc2C1 [Ticlopidine hydrochloride] | 1.13 ± 0.49
CC(CCc1ccccc1)NCC(O)c1ccc(O)c(C(N)=O)c1 (stereo not given) [Labetalol hydrochloride] | 1.04 ± 0.16
C[N+](C)(CCOc1ccccc1)Cc1ccccc1.O=C([O-])c1cc2ccccc2cc1O [Bephenium hydroxynaphthoate] | 2.05 ± 0.8

SMILES | glomerular separation
O=C(c1ccc(OCCN2CCCCC2)cc1)c1c(-c2ccc(O)cc2)sc2cc(O)ccc12 [Raloxifene hydrochloride] | 0.793 ± 0.18
C[C@]12CCC(=O)C=C1C=C[C@@H]1[C@@H]2CC[C@@]2(C)[C@H]1CC[C@@]21CCC(=O)O1 [Canrenone] | 1.24 ± 0.51
Clc1ccc(COC(Cn2ccnc2)c2ccc(Cl)cc2Cl)c(Cl)c1 (stereo not given) [Miconazole] | 3.42 ± 1.6
CC[C@H]1OC(=O)[C@H](C)[C@@H](O[C@H]2C[C@@](C)(OC)[C@@H](O)[C@H](C)O2)[C@H](C)[C@@H](O[C@@H]2O[C@H](C)C[C@H](N(C)C)[C@H]2O)[C@](C)(O)C[C@@H](C)CN(C)[C@H](C)[C@@H](O)[C@]1(C)O [Azithromycin] | 0.933 ± 0.41
COc1cc2c(cc1OC)C(=O)C(CC1CCN(Cc3ccccc3)CC1)C2 (stereo not given) [Donepezil hydrochloride] | 0.812 ± 0.32
CC(=O)CCCCn1c(=O)c2c(ncn2C)n(C)c1=O [Pentoxifylline] | 0.678 ± 0.2
C[C@]12CC[C@H]3C(=CCc4cc(O)ccc43)[C@@H]1CCC2=O [Equilin] | 1.59 ± 0.67
CCn1cc(C(=O)O)c(=O)c2cnc(N3CCCC3)nc21 [Piromidic acid] | 0.725 ± 0.31
Cc1cc(N)c2ccccc2[n+]1CCCCCCCCCC[n+]1c(C)cc(N)c2ccccc21 [Dequalinium dichloride] | 1 ± 0.33
Nc1nc(F)nc2c1ncn2[C@@H]1O[C@H](CO)[C@@H](O)[C@@H]1O [Fludarabine] | 0.97 ± 0.29
CC(C)NCC(O)COc1cccc2[nH]ccc12 (stereo not given) [Pindolol] | 0.674 ± 0.2
CC(=O)N(CC(O)CN(C(C)=O)c1c(I)c(C(=O)NCC(O)CO)c(I)c(C(=O)NCC(O)CO)c1I)c1c(I)c(C(=O)NCC(O)CO)c(I)c(C(=O)NCC(O)CO)c1I (stereo not given) [Iodixanol] | 0.874 ± 0.28
N/C(=N\C(=O)c1nc(Cl)c(N)nc1N)NCc1ccccc1 [Benzamil hydrochloride] | 0.935 ± 0.43
CC(C)[C@H]1CC[C@H](C(=O)N[C@H](Cc2ccccc2)C(=O)O)CC1 [Nateglinide] | 0.985 ± 0.37
NC(CO)C(=O)NNCc1ccc(O)c(O)c1O (stereo not given) [Benserazide hydrochloride] | 1.17 ± 0.44
Cc1cc(/C=C/c2ccc3cc(N(C)C)ccc3[n+]2C)c(C)n1-c1ccccc1 [Pyrvinium pamoate] | 1.12 ± 0.41
Cc1cnc(C(=O)NCCc2ccc(S(=O)(=O)NC(=O)NC3CCCCC3)cc2)cn1 [Glipizide] | 0.984 ± 0.34
C=C1c2c(Cl)ccc(O)c2C(=O)C2=C(O)[C@]3(O)C(=O)C(C(N)=O)=C(O)[C@@H](N(C)C)[C@@H]3[C@@H](O)[C@H]12.O=C(O)c1cc(S(=O)(=O)O)ccc1O [Meclocycline sulfosalicylate] | 1.02 ± 0.24
CN1CCC[C@@H]1CCO[C@](C)(c1ccccc1)c1ccc(Cl)cc1 [Clemastine fumarate] | 0.925 ± 0.57
CCCCN(CCCC)CCC(O)c1cc2c(Cl)cc(Cl)cc2c2cc(C(F)(F)F)ccc12 (stereo not given) [Halofantrine hydrochloride] | 4.43 ± 1.8
